These results are taken from PubChem BioAssay AID463082 (The Scripps Research Institute Molecular Screening Center, 2010).

One may read the inhibition as the relative decrease from the control value, in per cent.

Screen size: about 330,000 compounds; about 4,900 (1.5%) were called active. Many of the other results were omitted from the sample, so actives are more common in it than they were. A number with no mark means an inactive call.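 How the source made its calls: active means inhibition above the mean inhibition across the screen plus 3 SD (cut at about 25% in these data); inactive means the rest.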

Chain of Platelet-activating factor acetylhydrolase (Homo sapiens) (Q13093 whole entry, looked up): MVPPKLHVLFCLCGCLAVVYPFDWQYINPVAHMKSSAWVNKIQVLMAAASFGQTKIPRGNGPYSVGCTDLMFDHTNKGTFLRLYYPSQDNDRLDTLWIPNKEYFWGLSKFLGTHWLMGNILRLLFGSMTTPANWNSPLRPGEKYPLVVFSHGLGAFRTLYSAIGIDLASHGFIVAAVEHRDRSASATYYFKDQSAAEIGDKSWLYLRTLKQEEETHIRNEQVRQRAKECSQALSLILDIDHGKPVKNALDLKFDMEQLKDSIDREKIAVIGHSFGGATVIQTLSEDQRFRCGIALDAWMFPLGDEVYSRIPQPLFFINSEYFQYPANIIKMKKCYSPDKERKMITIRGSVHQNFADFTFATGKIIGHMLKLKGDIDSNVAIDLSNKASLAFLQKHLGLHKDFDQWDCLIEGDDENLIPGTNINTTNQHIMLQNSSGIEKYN

This test addresses Platelet-activating factor acetylhydrolase (Homo sapiens) (UniProt Q13093). Description: pPAFAH enzyme inhibitors, primary screen, biochemical, fluorescence polarization, human (AID 463082).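 Further: inhibitors block binding of the rhodamine activity-based probe so polarization drops; 0% = enzyme with DMSO and 100% = wells lacking pPAFAH.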 Conditions: recombinant pPAFAH, FP-rhodamine probe fluorescence polarization; at 3.39 µM; active compounds read high.
Regarding `Cc1cc(NC(=O)c2ccccc2C)no1`, the inhibition is 2.84%.

For `S=C(NCCc1ccccc1)NCC1CCCO1` (stereo not drawn), the inhibition was 3.38%.

Turning to `c1ccc(CSc2nnc(-c3ccco3)c(-c3ccco3)n2)cc1`, the inhibition was 62% (active).

Turning to `COc1cc(C2C(C#N)=C(N)Oc3n[nH]c(-c4ccccn4)c32)cc(OC)c1OC` (stereo not drawn), the inhibition was 2.74%.

Turning to `CCOc1ccccc1NC(=O)CCc1nnc2ccc(NCc3ccco3)nn12`, the inhibition is 6.27%.

Regarding `Oc1cccc(/C=N/Nc2ccc(Cl)nn2)c1O`, the inhibition was 54.6% (active).

For the compound `CN(C(=O)CSc1nnc(-c2ccc3c(c2)OCO3)o1)C1CCS(=O)(=O)C1` (stereo not drawn), the inhibition is -3.28%.

In the case of `O=C(Nc1nnc(CCOCCOCCc2nnc(NC(=O)c3ccco3)s2)s1)c1ccco1`, the inhibition is 8.62%.

In the case of `COc1ccc(S(=O)(=O)N2CCN(C)CC2)c(C)c1`, the inhibition was -1.79%.

For `NNC(=O)c1oc2nc(-c3ccccc3)cc(-c3ccco3)c2c1N`, the inhibition is 37.4% (active).

With `COc1cccc(/C=C2\Sc3ccc(C(=O)NCC4CCCO4)cc3N(C)C2=O)c1` (stereo not drawn), the inhibition was 8.27%.

Regarding `CCOC(=O)NNc1cc(C(F)(F)F)ccn1`, the inhibition is 3.11%.

As to `CCC(C)N(C(=O)Cn1nc(C)c([N+](=O)[O-])c1C)C1CCS(=O)(=O)C1` (stereo not drawn), the inhibition is -1.29%.

For `CCc1cccc(C)c1NS(=O)(=O)c1c(C)nc2sccn2c1=O`, the inhibition was 1.67%.

For `CC(C)c1ccc(Nc2nnc(SCC(=O)c3nnc(-c4ccccc4)o3)s2)cc1`, the inhibition was 30.8% (active).

`CC(=O)N1CCc2cc(Br)cc(S(=O)(=O)CCC(=O)Nc3c(C)n(C)n(-c4ccccc4)c3=O)c21`: the inhibition is 7.96%.

Turning to `O=C(N/N=C/c1cccnc1)c1ccc(NC(=O)c2ccc(F)cc2)cc1`, the inhibition was -2.91%.

For the compound `COc1ccccc1CNC(=O)COn1nnc2ccc(S(=O)(=O)N3CCOCC3)cc21`, the inhibition is 2.22%.

For `Cc1cccc(COc2ccccc2/C=N/Nc2ccc([N+](=O)[O-])cc2)c1`, the inhibition is 18%.

Take `Cc1nn(C)cc1C(=O)c1ccccc1`: the inhibition was -11.2%.

As to `Cc1sc2nc(CSCC(=O)NC3CCCCC3)[nH]c(=O)c2c1C`, the inhibition is 9.75%.

Regarding `Cc1noc(C)c1C(=O)OC(C)C(=O)Nc1ccc2c(c1)OCO2` (stereo not drawn), the inhibition is 1.18%.

In the case of `O=C(OCC1O[C@@H](OC(=O)c2cc(O)c(O)c(O)c2)[C@@H](OC(=O)c2cc(O)c(O)c(O)c2)[C@@H](OC(=O)c2cc(O)c(O)c(O)c2)[C@@H]1OC(=O)c1cc(O)c(O)c(O)c1)c1cc(O)c(O)c(O)c1` (stereo partly drawn), the inhibition is 73% (active).

In the case of `Cc1cc(/C=C2\SC(=Nc3ccc(N4CCOCC4)cc3)N(C)C2=O)c(C)n1-c1cccnc1`, the inhibition is 2.99%.

`CCc1ccc(CN2C(=O)c3ccccc3C2C(=O)NCC2CCCO2)cc1` (stereo not drawn): the inhibition is 7.1%.

For `CCn1c(SCC(=O)Nc2sc(C)c(C)c2C#N)nnc1C1CC1`, the inhibition was 1.95%.

For the compound `Cc1ccc(C)c(NS(=O)(=O)c2ccc(OCC(=O)NCc3cccnc3)cc2)c1`, the inhibition was 26.4% (active).

`CC(C)n1cnc2c(NCc3ccccc3)cc(OCC3CCN(C)CC3)cc21`: the inhibition is 11.1%.

In the case of `CCOC(=O)CNC(=O)/C(=C\c1ccc(F)cc1)NC(=O)c1ccccc1`, the inhibition was -2.32%.

In the case of `COc1cccc(CNC(C)C(=O)Nc2ccc(S(=O)(=O)N3CCCC3)cc2)c1` (stereo not drawn), the inhibition was -5.3%.

In the case of `Cc1cc(NC(=O)CSc2nnc(-c3ccco3)n2N)no1`, the inhibition was 1.38%.

For the compound `CSC1=NC2(C)CCCCC2C12C=CC(=O)C=C2` (stereo not drawn), the inhibition was 5.48%.

`CCc1ccc(C(CNc2nc(C(F)(F)F)nc3ccccc23)N(C)C)cc1` (stereo not drawn): the inhibition was -1.56%.

Regarding `O=[N+]([O-])c1cc(S(=O)(=O)CCCN2CCOCC2)ccc1F`, the inhibition was 0.16%.

As to `CC(C)Oc1ccccc1C(=O)NC(CO)C(=O)O` (stereo not drawn), the inhibition is 2.51%.

With `O=C(CCCN1C(=O)/C(=C/c2cccs2)SC1=S)Nc1ccc(O)cc1`, the inhibition was 1.25%.

Turning to `N#CC1=C(N)C(C#N)(C#N)[C@H](c2ccsc2)[C@H]2COCC=C12`, the inhibition is 3.03%.

As to `O=C(COC(=O)c1ccc(Oc2ccccc2)cc1)Nc1nnc(-c2ccccc2)o1`, the inhibition was 25% (active).

As to `Cc1ccc(S(=O)(=O)NC2CCCCCC2)cc1`, the inhibition is 9.54%.

As for `O=C(N/N=C/c1c[nH]c2ccccc12)c1cc2ccccc2o1`, the inhibition is 15.3%.

As for `CCc1ccc(N2CC(O)=C(c3nc4ccccc4c(=O)[nH]3)C2=N)cc1`, the inhibition was -1.78%.

Take `O=C(Nc1cccc(S(=O)(=O)NC2=NCCC2)c1)C1CCCCC1`: the inhibition is 3.38%.

On to `O=C(CN1CCN(c2cccc(Cl)c2)CC1)Nc1ccc(S(=O)(=O)N2CCOCC2)cc1`, for which the inhibition is 5.13%.

For the compound `COc1cccc2c(C)c(C(=O)O)[nH]c12`, the inhibition is 40% (active).

Regarding `Cc1ccccc1-n1c(SCC(=O)Nc2cccc3ccccc23)nc(O)cc1=O`, the inhibition is 45.7% (active).

On to `COc1ccc(NC(=O)C(NC(C)=O)C(=O)NCc2ccccc2Cl)cc1` (stereo not drawn), for which the inhibition is -2.3%.

`COC(=O)N/N=C/c1cn(CCCOc2ccc(C)cc2)c2ccccc12`: the inhibition is 19.2%.

`CCOC(=O)c1c(-c2ccccc2)oc2cc(Br)c(O)c(C=O)c12`: the inhibition is 30.1% (active).

For `CC(=O)Nc1cccc(Nc2nc(-c3cccs3)nc3ccccc23)c1`, the inhibition is -12.8%.

Take `Cc1cccc(Cn2cnc3c(N)c(C)c(C)cc32)c1`: the inhibition is 9.5%.

As to `Cc1ccc(-n2c(Cc3cccs3)nnc2SCC(=O)OC(C)C)cc1`, the inhibition is 34% (active).

In the case of `COc1ccc(CN2C(CC(=O)Nc3cccnc3)c3ccc(C(F)(F)F)cc3S2(=O)=O)cc1` (stereo not drawn), the inhibition was 6.11%.

Turning to `COc1cc(C2CC(=O)N3CN(Cc4ccccc4)CSC3=C2C#N)ccc1OCc1ccccc1` (stereo not drawn), the inhibition is 35.3% (active).

Consider `CSc1ccc(CNC(=O)c2ccc(NC(=O)C3=CSCCO3)cc2)cc1`, for which the inhibition is -5.55%.

Take `CCC1(CC)C(=O)C2=C3C1[C@H](C(=O)OC)C=C(C(=O)OC)C[C@H]3[C@H]1C(=O)N(Cc3ccccc3)C(=O)[C@H]1[C@H]2C` (stereo partly drawn): the inhibition is 9.48%.

Regarding `COCCNC(=O)/C(C#N)=C/c1cccc(OCc2ccccc2)c1`, the inhibition is 2.65%.

Regarding `CC/C(O)=C1\C(=O)CC(C)(C)CC1=NCCc1nc2ccccc2[nH]1`, the inhibition was -2.43%.

In the case of `O=C(Nc1nc(-c2ccco2)c(-c2ccco2)s1)c1ccco1`, the inhibition was 43% (active).
